Measured values taken from PubChem BioAssay (Tox21).
Results filed as inconclusive are left out. Calls of active or inactive are those of the source. Unless noted, calls come from the whole dose curve; as a rule, active = well fitted curve in the direction sought with a large enough effect in the repeat runs; inconclusive = weak or mixed curves; inactive = no such curve, though single readings can be large; an effect the other way counts as inactive or inconclusive.

Experiments:
[1] = qHTS assay to identify small molecule antagonists of the estrogen related receptor (ERR) signaling pathway - cell viability counter screen (AID 1224818); note: potency is the fitted concentration of half-maximal effect
Outline: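 Fluorescence from CellTiter-Fluor, read 30 min after reagent addition at 37 C, measured viability of ERR cells exposed to compounds for 17.5 h. Cells had settled 6 h before dosing.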

[2] = qHTS assay to identify small molecule antagonists of the estrogen related receptor (ERR) signaling pathway (AID 1224819; note: nearly all actives have a fitted effect of over 50% in size; note: potency is the fitted concentration of half-maximal effect)
Outline: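 Luminescence readout (One-Glo, 30 min, RT) of ERR cell line after 18 h compound exposure at 37 C; cells seeded 2,000/well, pre-incubated 6 h, compounds pinned from DMSO stocks.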

[3] = qHTS assay to identify small molecule agonists of the estrogen related receptor (ERR) signaling pathway (AID 1224820)
Outline: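 Following a 6 h settling period, 2,000 ERR cells per well receive DMSO-dissolved compounds by pin tool and incubate 18 h at 37 C; agonist activity is scored from One-Glo luminescence read 30 min post-addition.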

[4] = system: estrogen-related receptor alpha (ERRalpha) with PGC-1alpha coactivator, human; experiment: qHTS assay to identify small molecule antagonists of the estrogen related receptor signaling pathway with the pleiotropic PPARgamma coactivator (PGC) (AID 1224821; calls by dose curve; note: nearly all actives have a fitted effect of over 50% in size; note: potency is the fitted concentration of half-maximal effect)
Outline: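 Screening used NTP's PGC/ERR cells, dosed via pin tool with compound in DMSO alongside positive and negative controls. After 18 h at 37 C, One-Glo reagent sat 30 min at room temperature before luminescence detection.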

[5] = qHTS assay to identify small molecule antagonists of the estrogen related receptor signaling pathway with the pleiotropic PPARgamma coactivator (PGC) cell viability counter screen (AID 1224822; note: potency is the fitted concentration of half-maximal effect)
Outline: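 Fluorescence read-out of CellTiter-Fluor after 30 min at 37 C; PGC/ERR cells, 2,000 per well, had been exposed to DMSO-dissolved compounds for 17.5 h following a 6 h pre-incubation.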

[6] = qHTS assay to identify small molecule agonists of the estrogen related receptor signaling pathway with the pleiotropic PPARgamma coactivator (PGC) (AID 1224823); note: potency is the fitted concentration of half-maximal effect
Outline: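 In this quantitative high-throughput screen, an 18 h, 37 C treatment of PGC/ERR cells with compounds in DMSO preceded a One-Glo luminescence read taken after 30 min at room temperature.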

[7] = qHTS assay to identify small molecule antagonists of the estrogen related receptor (ERR) signaling pathway from Tox21 library - cell viability counter screen (AID 1224834); note: nearly all actives have a fitted effect of over 30% in size
Outline: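 Multiplexed viability counter screen in ERR cells: 17.5 h compound exposure at 37 C, CellTiter-Fluor added, 30 min at 37 C/5% CO2, fluorescence read.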

[8] = target: Luciferin 4-monooxygenase (Photinus pyralis) (UniProt P08659); experiment: qHTS assay to identify small molecule inhibitors of firefly luciferase (AID 1224835); note: series mostly up to about 120 µM; nearly all actives have a fitted effect of over 25% in size
Sequence of Luciferin 4-monooxygenase (Photinus pyralis) (P08659 whole entry, looked up): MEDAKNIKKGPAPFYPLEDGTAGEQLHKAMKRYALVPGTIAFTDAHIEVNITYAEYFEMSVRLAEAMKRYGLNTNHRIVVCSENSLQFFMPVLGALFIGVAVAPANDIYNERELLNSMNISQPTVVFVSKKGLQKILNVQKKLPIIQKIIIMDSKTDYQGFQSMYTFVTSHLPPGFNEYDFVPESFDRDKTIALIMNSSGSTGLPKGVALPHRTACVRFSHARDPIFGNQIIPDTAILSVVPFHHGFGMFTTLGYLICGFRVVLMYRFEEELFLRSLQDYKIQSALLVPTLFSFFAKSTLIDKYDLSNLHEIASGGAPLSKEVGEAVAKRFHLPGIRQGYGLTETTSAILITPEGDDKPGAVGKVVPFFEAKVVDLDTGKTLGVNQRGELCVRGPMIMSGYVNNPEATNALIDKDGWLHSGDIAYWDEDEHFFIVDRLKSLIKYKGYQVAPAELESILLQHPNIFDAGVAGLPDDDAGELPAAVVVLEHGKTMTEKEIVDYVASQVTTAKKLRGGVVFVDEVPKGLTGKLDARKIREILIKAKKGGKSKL
Outline: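 Inhibition of purified Photinus luciferase is measured by luminescence. Substrate levels (D-luciferin, ATP) sit at their KM values. Each compound is tested in a concentration series.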

[9] = qHTS assay to identify small molecule agonists of the constitutive androstane receptor (CAR) signaling pathway - cell viability counter screen (AID 1224836); note: series mostly up to about 92 µM; nearly all actives have a fitted effect of over 45% in size
Outline: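 HepG2 cells stably carrying hCAR and a CYP2B6-2.2kb reporter; 15-concentration compounds plus PK11195 (final 0.75 uM), 23 hr at 37 C/5% CO2. Viability read by CellTiter-Fluor fluorescence.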

[10] = qHTS assay to identify small molecule antagonists of the constitutive androstane receptor (CAR) signaling pathway - cell viability counter screen (AID 1224837); note: series mostly up to about 92 µM; nearly all actives have a fitted effect of over 45% in size
Outline: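 Read-out: CellTiter-Fluor fluorescence after 23 hr at 37 C/5% CO2. Cells: HepG2 double-stable for hCAR and CYP2B6-2.2kb. Compounds tested at 15 concentrations in the presence of CITCO, final concentration 50 nM.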

[11] = target: Nuclear receptor subfamily 1 group I member 3 (Homo sapiens) (UniProt Q14994); experiment: qHTS assay to identify small molecule antagonists of the constitutive androstane receptor (CAR) signaling pathway (AID 1224838);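 note: HepG2 cells stably expressing hCAR with CYP2B6 luciferase reporter stimulated by CITCO; nearly all actives have a fitted effect of over 40% in size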
Sequence of Nuclear receptor subfamily 1 group I member 3 (Homo sapiens) (Q14994 whole entry, looked up): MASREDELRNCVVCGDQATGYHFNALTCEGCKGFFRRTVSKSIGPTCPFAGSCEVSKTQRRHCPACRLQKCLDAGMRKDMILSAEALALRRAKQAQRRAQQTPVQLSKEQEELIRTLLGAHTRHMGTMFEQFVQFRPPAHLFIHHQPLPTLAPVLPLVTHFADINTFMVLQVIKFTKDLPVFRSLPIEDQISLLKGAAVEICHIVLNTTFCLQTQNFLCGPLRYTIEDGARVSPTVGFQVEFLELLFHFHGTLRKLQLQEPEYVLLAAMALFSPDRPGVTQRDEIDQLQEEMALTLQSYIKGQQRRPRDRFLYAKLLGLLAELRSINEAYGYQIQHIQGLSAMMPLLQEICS
Outline: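 Read-out: ONE-Glo luciferase luminescence after 30 min at room temperature. HepG2-CYP2B6-hCAR double-stable cells, compounds in 15-point titration plus 50 nM CITCO final, 24 h at 37 C/5% CO2.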

[12] = target: Nuclear receptor subfamily 1 group I member 3 (Homo sapiens) (UniProt Q14994); experiment: qHTS assay to identify small molecule agonists of the constitutive androstane receptor (CAR) signaling pathway (AID 1224839);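 note: HepG2 cells stably carrying human CAR and a CYP2B6 luciferase reporter; series mostly up to about 92 µM; nearly all actives have a fitted effect of over 15% in size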
Outline: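 HepG2 cells stably co-transfected with hCAR and a CYP2B6-2.2kb luciferase reporter; compounds at 15 concentrations with 0.75 uM PK11195 present. After 24 hr at 37 C, luciferase read by ONE-Glo luminescence.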

[13] = qHTS assay to identify small molecule antagonists of the estrogen related receptor signaling pathway with the pleiotropic PPARgamma coactivator (PGC) from Tox21 10K library - cell viability counter screen (AID 1224840; active = well fitted cell-killing curve with a large enough effect in the repeat runs, not every such curve was filed as active; note: nearly all actives have a fitted effect of over 40% in size)
Outline: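 Fluorescence read-out of CellTiter-Fluor viability reagent, added after cells had been exposed to compound in DMSO for 17.5 h at 37 C; 30 min development at 37 C/5% CO2. Cells: PGC/ERR line, 2,000/well.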

[14] = qHTS assay to identify small molecule antagonists of the estrogen related receptor signaling pathway with the pleiotropic PPARgamma coactivator (PGC) from Tox21 10K library (AID 1224841; call rule not given here; note: series mostly up to about 92 µM; actives are mostly falling curves and most rising ones were filed inactive; nearly all actives have a fitted effect of over 50% in size)
Outline: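 Luminescence read-out (One-Glo luciferase reagent, 30 min at room temperature) from PGC/ERR cells exposed to DMSO-dissolved test compounds for 18 h at 37 C; cells, 2,000 per well, had been preincubated 6 h before compound transfer.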

[15] = qHTS assay to identify small molecule agonists of the estrogen related receptor signaling pathway with the pleiotropic PPARgamma coactivator (PGC) from Tox21 10K library (AID 1224842); note: nearly all actives have a fitted effect of over 15% in size
Outline: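 Luminescence from One-Glo (30 min, room temperature) measured after PGC/ERR cells had 18 h at 37 C with pinned compound (23 nL in DMSO). Cells had been seeded at 2,000 per well and pre-incubated 6 h.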

[16] = target: Thyrotropin receptor (Homo sapiens) (UniProt P16473); experiment: qHTS assay to identify small molecule agonists of the thyroid stimulating hormone receptor (TSHR) signaling pathway (AID 1224843; calls by dose curve; note: potency is the fitted concentration of half-maximal effect; nearly all actives have a fitted effect of over 45% in size)
Sequence of Thyrotropin receptor (Homo sapiens) (P16473 whole entry, looked up): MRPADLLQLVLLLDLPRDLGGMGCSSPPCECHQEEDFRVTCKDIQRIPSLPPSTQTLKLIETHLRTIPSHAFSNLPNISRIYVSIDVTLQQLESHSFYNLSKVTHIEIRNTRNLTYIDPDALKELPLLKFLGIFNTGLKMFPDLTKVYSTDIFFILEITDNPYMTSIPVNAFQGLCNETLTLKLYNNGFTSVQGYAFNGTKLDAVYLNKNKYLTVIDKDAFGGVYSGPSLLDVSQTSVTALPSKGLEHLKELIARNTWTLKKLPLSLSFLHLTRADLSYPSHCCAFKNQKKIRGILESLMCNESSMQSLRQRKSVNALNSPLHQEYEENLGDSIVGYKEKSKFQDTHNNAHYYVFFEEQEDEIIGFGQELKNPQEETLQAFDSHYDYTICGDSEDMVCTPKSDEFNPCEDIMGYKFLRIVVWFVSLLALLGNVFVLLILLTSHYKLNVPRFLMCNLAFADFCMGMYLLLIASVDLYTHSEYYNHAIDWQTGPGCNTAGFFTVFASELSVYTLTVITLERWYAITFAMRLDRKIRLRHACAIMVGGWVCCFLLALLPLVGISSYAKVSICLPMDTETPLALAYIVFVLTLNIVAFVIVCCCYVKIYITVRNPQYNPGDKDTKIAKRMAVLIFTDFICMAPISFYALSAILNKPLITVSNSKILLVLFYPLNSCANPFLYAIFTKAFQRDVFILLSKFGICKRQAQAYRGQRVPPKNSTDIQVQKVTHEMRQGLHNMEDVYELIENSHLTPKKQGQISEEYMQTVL
Outline: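 A cell-based cAMP HTRF format was run in TSHR-transfected HEK293 cells, 800 per well. Treatment: 30 min, room temperature. Detection: 1 h with labelled cAMP and anti-cAMP cryptate. Concentration-response over 15 points, three replicates.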

[17] = qHTS assay to identify small molecule agonists of the hypoxia (HIF-1) signaling pathway - cell viability counter screen (AID 1224844; calls by dose curve; note: nearly all actives have a fitted effect of over 50% in size)
Outline: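 CellTiter-Glo luminescence read-out, 30 min RT, taken in the same wells as the beta-lactamase HRE reporter assay; HRE-bla ME-180 cells, 0.5% dialyzed FBS, 17 hr compound treatment at 37C, 5% CO2.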

[18] = qHTS assay to identify small molecule agonists of H2AX (AID 1224845; active = well fitted activation curve with a large enough effect in the signal ratio in the repeat runs, not every such curve was filed as active; the % refers to the signal ratio)
Outline: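 Phospho-H2AX Ser139 measured by HTRF (ex 320 nm; em 665 and 620 nm) after 24 hr antibody incubation. Compounds, 15 concentrations, 0.76% DMSO, were applied to CHO-K1 cells for 3hr at 37C before lysis.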

[19] = qHTS assay to identify small molecule agonists of the hypoxia (HIF-1) signaling pathway (AID 1224846; active = well fitted activation curve with a large enough effect in the signal ratio in the repeat runs, not every such curve was filed as active; the % refers to the signal ratio)
Outline: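 Beta-lactamase FRET read-out (CCF4-AM substrate) from ME-180 cells carrying an HRE-driven bla reporter, after 17 hrs compound exposure at 37C/5% CO2. Cells were seeded at 2,000 per well in 0.5% dialyzed FBS medium and preincubated 5 hrs.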

Measured: Potency

O=C(c1ccc(OCCCc2cnc[nH]2)cc1)C1CC1
inactive: [1] | [2] | [3] | [4] | [5] | [6]

Cc1cc(NC2CCCCC2)nc(-n2nc(C)cc2C)n1
active: [2] 10.2 µM | [4] 0.694 µM
inactive: [1] | [3] | [6]

Nc1nc(Nc2ccccc2)nc2c1ncn2[C@@H]1O[C@H](CO)C(O)[C@H]1O (stereo not given in full)
inactive: [1] | [2] | [3] | [4] | [5]
active: [6] 1.44 µM

CN=C(N)NCCC[C@H](N)C(=O)O
inactive: [1] | [2] | [3] | [4] | [5] | [6]

CC(C)(C)c1cc(/C=C(\C#N)C(N)=S)cc(C(C)(C)C)c1O
active: [2] 2.46 µM | [4] 2.11 µM
inactive: [1] | [3] | [6]

Cc1cccc(C(=O)NCN2CCN(c3ccccc3C#N)CC2)c1
inactive: [1] | [2] | [3] | [4] | [5] | [6]

O=C(O)CCC(C(=O)O)N1C(=O)c2ccccc2C1=O (stereo not given)
inactive: [1] | [2] | [3] | [4] | [5] | [6]

COCc1nc2c([nH]1)c(=O)n(C)c(=O)n2CC(C)C
inactive: [1] | [2] | [3] | [4] | [5] | [6]

CN1CCc2ccccc2Cc2[nH]c3ccccc3c2CC1
inactive: [1] | [2] | [3] | [4] | [5] | [6]

c1ccc2occc2c1
active: [16] 13.7 µM
not listed: [6]
inactive: all other assays above

O=C(O)CNC(=O)C(CS)Cc1ccccc1 (stereo not given)
inactive: [1] | [2] | [3] | [4] | [5] | [6]

NC(=O)CNCCC(c1ccccc1)c1ccccc1
inactive: [1] | [2] | [3] | [4] | [5] | [6]

C=C1C[C@@]23CC[C@H]4[C@@](C)(CCC[C@@]4(C)C(=O)OC4OC(CO)C(O)C(O)C4O)[C@@H]2CC[C@]1(OC1OC(CO)C(O)C(O)C1OC1OC(CO)C(O)C(O)C1O)C3 (stereo not given in full)
inactive: [1] | [2] | [3] | [4] | [6]

O=C1NC(=O)C(c2ccccc2[N+](=O)[O-])=C1Nc1ccc(O)c(Cl)c1
inactive: [1] | [2] | [3] | [4] | [5] | [6]

Cn1ncc(S(=O)(=O)Cc2ccccc2)c(Br)c1=O
inactive: [1] | [2] | [3] | [4] | [6]

NC(N)=NC(N)=Nc1cccc(Cl)c1
inactive: [1] | [2] | [3] | [4] | [5] | [6]

Nc1ncnc2c1nc(Br)n2C1OC2COP(=O)(O)O[C@@H]2C1O (stereo not given in full)
inactive: [1] | [2] | [3] | [4] | [5] | [6]

O=C1C(SCCO)=C(SCCO)C(=O)c2ccccc21
active: [2] 9.08 µM | [4] 18.8 µM
inactive: [1] | [3] | [6]

CC(=O)NNC(=O)N1Cc2ccccc2Oc2ccc(Cl)cc21
inactive: [1] | [2] | [3] | [4] | [5] | [6]

O=C(/C=C/c1ccc(O)cc1)c1ccc(O)cc1O
inactive: [1] | [2] | [3] | [4] | [5] | [6]

O=C(N[C@@H](Cc1ccccc1)C(=O)CCl)OCc1ccccc1
active: [1] 19.6 µM | [2] 21.1 µM | [4] 16.8 µM | [5] 16.8 µM
inactive: [3] | [6]

CCCCCCCCCCCCCCCC(=O)OC(CC(=O)O)C[N+](C)(C)C (stereo not given)
inactive: [1] | [2] | [3] | [4] | [5] | [6]

CC(C)(C)c1onc(OCP(=O)(O)O)c1CC(N)C(=O)O (stereo not given)
inactive: [1] | [2] | [3] | [4] | [5] | [6]

N#C/C(=C\c1ccc(O)c(O)c1)C(=O)NCCCNC(=O)/C(C#N)=C/c1ccc(O)c(O)c1
inactive: [1] | [2] | [3] | [4] | [6]
